Measured values from PubChem BioAssay AID2732 (Emory University Molecular Libraries Screening Center, 2010).
Among all 220,000 compounds or so, about 8,200 (3.7%) were called active. The full list was thinned out, with actives kept by preference. Unmarked numbers belong to inactive results.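 The calls were made as follows: active = compounds that reduced the stress-induced luciferase reporter signal by more than about 70% of percent inhibition (limit read from the data); inactive = the rest.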

Test: blockers of ER-stress CHOP reporter expression – cell-based, unfolded protein response, luciferase reporter, primary screen (AID 2732);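 also: 0% = tunicamycin plus vehicle and 100% = wells without tunicamycin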
Details: CHO-K1 CHOP-promoter luciferase, tunicamycin-induced, 15-18 h; at 10 µM; stronger effect = higher value

SMILES | inhibition
O=C1/C(=C/c2ccc3c(c2)OCO3)CCC/C1=C\c1ccc2c(c1)OCO2 | 10.8%
COC(=O)c1ccc(COc2ccc(/C=N/NC(=O)C(=O)Nc3ccc(OC)cc3)cc2OC)o1 | 17.4%
CCOC(=O)c1c(C)[nH]c(=S)c(C#N)c1-c1ccccc1 | -25.2%
Cc1ccc(NNC(=O)c2c(F)cccc2Cl)cc1Cl | 4.19%
Cc1cc(N)n(-c2ccc(S(=O)(=O)N3CCCC3)cc2[N+](=O)[O-])n1 | 7.68%
COc1c(C=O)c(CCN(C)C(=O)c2ccc(F)cc2)cc2c1OCO2 | -10.2%
Cc1ccc(NC(=O)Nc2cccc(C(F)(F)F)c2)nc1 | -25.1%
C=CCOc1ccc(/C=C2\SC(=S)N(CCC(=O)O)C2=O)cc1 | 88% (active)
c1ccc(-c2oc3ncnc(N4CCOCC4)c3c2-c2ccccc2)cc1 | 57.6%
Cc1nn(Cc2ccc(Cl)c(Cl)c2)c(C)c1NC(=O)c1cc(C2CC2)on1 | 82.7% (active)
CCN(CC)S(=O)(=O)c1ccc(Cl)c(NC(=O)c2ccncc2)c1 | 4.4%
Clc1ccc(CSc2nnc3c(n2)[nH]c2ccccc23)cc1 | 10.8%
S=c1nc2ccccc2c2nc(-c3cccnc3)[nH]n12 | -22.9%
COC(=O)C1=C(C)N(C)C(=S)NC1c1ccccc1 (stereo not given) | -6.17%
COc1ccc(N2C(=O)C3C(C2=O)C(C(=O)c2ccccc2)N2CCCC32)cc1 (stereo not given) | 11.9%
CCc1nc(NCCO)c(C#N)c2c1CCCC2 | 17.2%
Cc1nc2cc(NC(=O)Nc3cccc(F)c3)ccc2n1C | -0.84%
COc1ccc2oc(=O)c(C(=O)N3CCN(c4ccccc4F)CC3)cc2c1 | 25.2%
O=C(NC(=O)c1cc(OCC(F)(F)F)ccc1OCC(F)(F)F)Nc1ccccc1 | 6.78%
CC1=CC2=NC(=O)/C(=C/c3coc4ccccc4c3=O)C(=N)N2O1 | 10%
CC(C)COC(=O)n1c(=O)oc2ccc(S(=O)(=O)N3CCCCC3)cc21 | 11.3%
N#C/C(=C\c1ccc(-c2cccc([N+](=O)[O-])c2)o1)C(=O)NCCN1CCOCC1 | 27.9%
O=C(CCn1nnc2ccccc2c1=O)N[C@@H](Cc1c[nH]c2ccccc12)C(=O)O | 5.85%
Cc1ccc(C2=NN(C)c3nc4ccccc4n3C2)cc1 | 86.3% (active)

SMILES | inhibition
CSc1n[nH]c(=S)n1N | 0.04%
Cc1cc(C(=O)CSc2nc(N)cc(=O)[nH]2)c(C)n1Cc1ccco1 | 3.96%
O=C(O)c1ccccc1OCc1ccccc1Cl | -5.39%
Cc1[nH]n(C)c(=O)c1N=Nc1ccc(S(C)(=O)=O)cc1 | 7.35%
CN(C)S(=O)(=O)c1ccc(C(=O)NCC(C)(C)N2CCOCC2)cc1 | -18.3%
O=C(NCc1csc(-c2cccs2)n1)C1CC1 | 21.8%
CCOc1ccc2nc(Nc3nc4ccc(NC(C)=O)cc4s3)sc2c1 | 106% (active)
COC(C[C@@H](O)[C@H](C)[C@H](O)COCc1ccccc1)OC | 0.72%
CCCCCCc1cc2cc(-c3nnc(-c4ccccc4)o3)c(=O)oc2cc1O | 95.9% (active)
Cc1nc(-c2ccccc2)sc1-c1nnc(C2CC2)o1 | -9.64%
COc1ccc(OCC(=O)Nc2nnc(-c3ccco3)s2)cc1 | 28.2%
COc1ccc(C(=O)C2CCCN(C(=O)c3cnsn3)C2)c(C)c1 (stereo not given) | 1.06%
COc1ccccc1N1CCN(C(=O)c2ccc(S(=O)(=O)N3CCCCC3)cc2)CC1 | 10.2%
COc1ccc(OCC(O)CNCCNc2nccc(C(F)(F)F)n2)cc1 (stereo not given) | 3.94%
O=C(Nc1nnc(SCc2ccc(Cl)cc2Cl)s1)C1COc2ccccc2O1 (stereo not given) | 71.3% (active)
Cc1nn(Cc2ccc(Cl)cc2)c(Cl)c1/C=N/NC(=O)c1cccnc1 | -12.2%
C1=C(CCNc2ncnc3c2cnn3-c2ccccc2)CCCC1 | 88% (active)
CSCCC(NS(=O)(=O)c1ccc2c(c1)oc(=O)n2C)C(=O)NCc1ccccc1 (stereo not given) | 18.5%
COc1ccc(-c2nn(-c3ccccc3)cc2/C=C\C(=O)Nc2ccc(C(=O)O)cc2)cc1 | 40.4%
O=C(Nc1ccc2c(c1)CCC2)c1cccc(S(=O)(=O)Nc2ccccc2Cl)c1 | 33.4%
CN(C)S(=O)(=O)c1ccc(NC(=O)COC(=O)c2n[nH]c3ccccc23)cc1 | 22.3%
COc1ccc(CS(=O)/C(Cl)=C(/Cl)C(=O)Nc2ccc(OC)nc2)cc1 (stereo not given) | 107% (active)
CCC1C(C#N)=C(SC)NC2=C1C(=O)CC(C)(C)C2 (stereo not given) | 73.6% (active)
Nc1scc[n+]1Cc1cccc2cccnc12 | 12%

SMILES | inhibition
S=c1[nH]nc(-c2ccccc2)n1/N=C/c1c[nH]c2ccccc12 | 30.5%
Cc1cc(C2=NNC(=Nc3ccc(S(=O)(=O)N4CCOCC4)cc3)SC2)c(C)n1CC1CCCO1 (stereo not given) | 6.71%
O=C(O)CCCCCCCCCC[n+]1ccccc1 | -11.5%
Nc1nnnn1/N=C/c1cc([N+](=O)[O-])ccc1O | 6.19%
C=C(C)COc1ccc(-c2n[nH]c(C)c2-c2ccccc2OC)c(O)c1 | 105% (active)
O=C1/C(=C/c2cccs2)SC(=S)N1C1CCS(=O)(=O)C1 (stereo not given) | 8.4%
Cc1nc2cccnc2nc1C | -3.08%
O=C(CSc1nc(-c2ccco2)cc(C(F)(F)F)n1)NCc1cccs1 | 30.9%
CC(C)(C)n1cnnc1Sc1ccc([N+](=O)[O-])cn1 | 12.9%
O=C(CCl)Nc1ccc(Sc2ccc(NC(=O)CCl)cc2)cc1 | 106% (active)
O=C(NCCCc1ccccc1)C1CCC(CNc2c(N3CCCCC3)c(=O)c2=O)CC1 (stereo not given) | 0.92%
COc1ccc(NC(=O)C2=NNC(=O)CC2)cc1S(=O)(=O)N1CCCCC1 | 14.5%
Cn1nc(C(C)(C)C)c([N+](=O)[O-])c1C(N)=O | 1.68%
CCN(CC)CCCN=C(N)N | 3.64%
Nc1nc(Sc2ncccc2[N+](=O)[O-])n[nH]1 | -14.3%
CCCCCCn1c(SCC(=O)c2ccccc2)nc2c1c(=O)[nH]c(=O)n2C | -4.27%
O=C(Nc1nccs1)C1CCN(S(=O)(=O)c2ccc(Cl)c(C(F)(F)F)c2)CC1 | 70.1% (active)
C/C=N/N(c1ccccc1)c1ccccc1 | 12.3%
COc1ccc(-c2ccc(OC(=O)NC3CCS(=O)(=O)C3)cc2)cc1 (stereo not given) | 20.4%
O=S(=O)(c1ccc(Cl)cc1)N1CCCN(c2ccc(C(F)(F)F)cn2)CC1 | 21.2%
N/C(=N\OC(=O)CCCC(=O)O)c1ncc(C(F)(F)F)cc1Cl | 6.09%
COc1ccc2nc(NC(=O)NC3CCCCC3)sc2c1 | 26.1%
Cn1nnc(NC(=S)NC(=O)c2ccccc2)n1 | 17.2%
NC(=O)C1(N2CCCCC2)CCN(C(=O)c2ccc(C#Cc3ccccc3)o2)CC1 | 78.8% (active)

SMILES | inhibition
CC(=O)c1ccc(NC(=O)C2CC(=O)Nc3nc4ccccc4n32)cc1 (stereo not given) | -5.45%
CN(Cc1nc(-c2cnccn2)no1)Cc1n[nH]c2c1CCCCC2 | 0.16%
COc1ccc2oc(N)c(C=O)c(=O)c2c1 | 13.1%
O=C(/C=C/c1ccccc1)N/C(=C/c1ccccc1)C(=O)Nc1ccccc1O | -0.94%
CCOC(=O)c1c(C2CC2)csc1NC(=O)CSCc1c(C)noc1C | 50.5%
Cc1ccc(C2=Nc3c(ccc4ccccc34)C(c3ccncc3)=NN2)cc1 | 64.5%
COc1ccc(-c2cn3ccc(C)cc3n2)cc1 | 59.3%
COC(=O)c1cc(C(=O)OCC(=O)Nc2cc(C)on2)cc([N+](=O)[O-])c1 | 4.62%
CC1CC(C)(C)n2c(O)c(N=NC(N)=S)c3cccc1c32 (stereo not given) | 21.3%
CCN1CCN(C(c2cccnc2)c2cc(Cl)c3cccnc3c2O)CC1 (stereo not given) | -101%
CCCCCC(=O)Nc1ccc(C(=O)N/N=C/c2ccc([N+](=O)[O-])cc2)cc1 | 73.8% (active)
Cn1c(=O)oc2cc(S(=O)(=O)N3CCC(C(=O)Nc4ccc(OC(F)(F)F)cc4)CC3)ccc21 | 12%
O=c1[nH]n(-c2cccc(Cl)c2)c2ncccc12 | 9.34%
CSc1ccc(S(=O)(=O)NC2CCCCC2)cc1 | 1.25%
Cc1ccc(-c2noc(CSc3nnc(-c4ccncc4)n3-c3ccc(F)cc3)n2)cc1 | 35.3%
Cc1ccc(Cc2cnc(NC(=O)/C(C#N)=C/c3ccc(-c4cccc([N+](=O)[O-])c4)o3)s2)cc1 | 93.4% (active)
Nc1ccc2nn(-c3ccc(Cl)cc3)nc2c1 | 30.4%
CCOC(=O)c1c(C)oc(C)c(C(=O)OCC)c1=O | 1.84%
OC(CNCC1CCCO1)Cn1c2ccc(Br)cc2c2cc(Br)ccc21 (stereo not given) | 108% (active)
Cc1ccc(C(=O)N/C(=C/c2ccc(-c3cccc([N+](=O)[O-])c3)o2)C(=O)NCCCN(C)C)cc1 | 8.44%
CCOc1ccc2nc(Cl)c(C3CC(c4ccccc4)=NN3C(=O)c3cccs3)cc2c1 (stereo not given) | 90.5% (active)
C[C@H](NC(=O)c1nc[nH]c1C(=O)N[C@@H](C)C(=O)OC(C)(C)C)C(=O)OC(C)(C)C | 1.44%
C=C(C)Cn1c(C)cc(C)c(S(=O)(=O)c2ccccc2C)c1=O | 72.7% (active)
